# Laboratory results taken from PubChem BioAssay AID2098 (Broad Institute, 2009).
# Screen size: about 300,000 compounds; about 2,300 (0.77%) were called active.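 The calls were made as follows: active = more than half of replicate wells show activity change below -50%, luminescence cut by over half; inconclusive = some wells, but at most half, below -50%; inactive = no replicate well below -50%.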 The entries come from a sample that favours actives as a whole.
# Assay: HSF1 inhibitors in luciferase reporter cells, primary screen, cell-based, NIH3T3, luminescence (AID 2098);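 also: luciferase reports HSF-1 transcriptional activity via heat shock element; 0% = median of DMSO wells and -100% = zero luminescence signal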
# Details: NIH3T3-HGL HSE-luciferase, MG132-induced, luminescence 8 h; active compounds read low; screened at 7.5 µM (by protocol)
row,SMILES,"activity change, negative = inhibition"
1,O=C(O)c1cccc(NC(=O)c2cc(-c3cccc(Cl)c3)nc3ccccc23)c1,-10.6% (inactive)
2,C#CCNC(=O)[C@H](Cc1ccc(C(=O)c2ccccc2)cc1)NC(=O)OC(C)(C)C,5.42% (inactive)
3,COC(=O)[C@@]12CCCN1[C@H](c1ccc(-c3ccc(F)cc3)c(OC)c1)[C@H]1C(=O)N(C)C(=O)[C@H]12,20.6% (inactive)
4,CC1(C)S[C@@H]2[C@H](NC(=O)COc3ccccc3)C(=O)N2C1C(=O)OCc1ccccc1 (some centres not stated),5.03% (inactive)
5,CC(C)N(C(=O)Cn1c(SCC(=O)N2CCN(c3ccccc3)CC2)nc2ccccc21)C(C)C,-10.4% (inactive)
6,COc1ccc(C(C)NC(=S)NC2CCCCC2)cc1OC (configuration not stated),-74.6% (active)
7,CCc1cccc(NC(=O)COC(=O)C2CCN(c3ccc(C(F)(F)F)cn3)CC2)c1,-4.52% (inactive)
8,Nc1cccnc1Sc1ccccc1,-0.323% (inactive)
9,COc1ccccc1CNC(=O)CSc1nc(=O)n(Cc2ccncc2)c2c1CCC2,-0.526% (inactive)
10,Cc1ccnc(NS(=O)(=O)c2ccc(NC(=O)c3oc4ccccc4c3C)cc2)n1,-1.33% (inactive)
11,O=C(NCCS(=O)(=O)NCc1ccc(F)cc1)c1ccccc1,0.252% (inactive)
12,COc1ccc(-n2nnnc2-c2nc3ccccc3s2)cc1,-65.3% (active)
13,OCCCNc1nccc(-c2cc(Nc3cccc(Cl)c3)ncn2)n1,-63.5% (active)
14,O=C(Nc1cccc2ncccc12)c1ccc(-c2ccc(Cl)cc2Cl)o1,8.41% (inactive)
15,CC1(c2nnc(Cc3ccccc3)o2)CC(c2ccccc2F)=NO1 (configuration not stated),-1.4% (inactive)
16,COc1cc(OC)cc(-c2nnc(SCC(=O)Nc3ccc(C(=O)O)cc3)s2)c1,-5.1% (inactive)
17,COc1cccc(CN(C)CC(=O)NCc2ccccc2Cl)c1OC,-1.39% (inactive)
18,CCOC(=O)c1c(C)[nH]c(C)c1S(=O)(=O)N(C)CC(=O)Nc1ccccc1C,4.41% (inactive)
19,CC(C)Cn1c(N2CCN(C(=O)/C=C/c3ccccc3)CC2)nc2ccccc21,-65.4% (active)
20,C=CCSc1nnc2c(n1)-c1cccc3cccc-2c13,3.46% (inactive)
21,O=C(O)/C=C\C(=O)Nc1ccc(OCc2ccccc2)cc1,-65.7% (active)
22,O=S(=O)(NCc1ccccn1)c1ccc(F)cc1,-83.2% (active)

row,SMILES,"activity change, negative = inhibition"
1,CCOc1ccc(OCc2cccc(C(=O)N(CC)CC)c2)cc1,-51.8% (active)
2,COC(=O)c1nc2n(n1)C(c1ccc([N+](=O)[O-])cc1)C(C(=O)Nc1ccc(Cl)cc1)=C(C)N2 (configuration not stated),-14.3% (inactive)
3,CCOC(=O)c1c(C)oc2cc(Sc3ccccc3)c(O)c(O)c12,13.1% (inactive)
4,Cc1ccc(OCCNC(=O)CN2C(=O)NC3(CCCC3)C2=O)cc1,-2.16% (inactive)
5,CC1(C)O[C@@H]2CC3C4C[C@H](F)C5=CC(=O)C=CC5(C)C4C(O)CC3(C)[C@]2(C(=O)CO)O1 (some centres not stated),-32.3% (inactive)
6,COc1cc2c(cc1O)[C@H](Cc1ccc(Oc3cc(C[C@@H]4NCCc5cc(OC)c(O)cc54)ccc3O)cc1)NCC2,-2.77% (inactive)
7,Cc1nc2ccc(C(=O)N(C)CC3CCCN(CCc4ccc(Cl)cc4)C3)cc2[nH]1 (configuration not stated),-3.74% (inactive)
8,O=C(COC(=O)c1cccs1)Nc1ccccc1Cl,4.76% (inactive)
9,CN(C(=O)COC(=O)c1ccc(Br)o1)c1c(N)n(Cc2ccccc2)c(=O)[nH]c1=O,-3.83% (inactive)
10,CN1C/C(=C/c2cccs2)C(=O)/C(=C\c2cccs2)C1,19.3% (inactive)
11,CCCOc1ccc(C(=O)CCC(=O)OC(C)C(=O)Nc2ccc(NC(C)=O)cc2)cc1 (configuration not stated),11.7% (inactive)
12,CCc1ccccc1NC(=O)CSc1nnc(-c2ccncc2)o1,-75.8% (active)
13,COc1cccc(NC(=O)CC2C(=O)NCCN2C(=S)Nc2ccc(F)cc2)c1 (configuration not stated),3.49% (inactive)
14,CC(=O)c1sc(N)nc1C,1.87% (inactive)
15,CC(CN1CCC(n2nccc2NC(=O)C2CCCC2)CC1)c1ccccc1 (configuration not stated),-6.86% (inactive)
16,CCOC(=O)C1=C(c2ccc(OC)cc2)C(=O)c2ccccc2C1=O,31.1% (inactive)
17,Oc1ccc(/C=N/Nc2ccc(C(F)(F)F)cn2)cc1O,-78.4% (active)
18,CCCc1nc(-c2ccccc2O)n(-c2ccccc2)n1,-81.9% (active)
19,COc1ccccc1C(=O)NCCC(=O)NCC(c1ccco1)N1CCCCC1 (configuration not stated),-1.06% (inactive)
20,O=C1CCc2cc(S(=O)(=O)Nc3ccc(C(F)(F)F)cc3)cc3c2N1CC3,-0.158% (inactive)
21,Cc1cccc(-n2ncc(C#N)c2-n2cccc2)c1,2.7% (inactive)
22,Cc1cc(/C=N/n2cnnc2)c(C)n1-c1ccc2ncccc2c1,-11.6% (inactive)

row,SMILES,"activity change, negative = inhibition"
1,O=C(COC(=O)CCOc1ccccc1)Nc1cc(S(=O)(=O)N2CCCCC2)ccc1Cl,5.19% (inactive)
2,Cc1ccc(/C=N/NC(=S)Nc2cccc(S(=O)(=O)N(C)C)c2)o1,-4.55% (inactive)
3,O=C(c1ccccc1)c1ccc(OCC(O)CN2CCCC2)cc1 (configuration not stated),-61.3% (active)
4,COc1cc(/C=N/n2c(C)n[nH]c2=S)ccc1OCc1ccccc1,-2.45% (inactive)
5,COc1ccc2c(c1)CCNC2Cc1ccc(OC)c(O)c1 (configuration not stated),0.52% (inactive)
6,COc1ccc(C(=O)NC(=S)Nc2ccccc2N2CCN(S(C)(=O)=O)CC2)cc1OC,-1.5% (inactive)
7,CCOc1ccc(S(=O)(=O)NCCC(=O)N2CCCCCCC2)cc1,1.97% (inactive)
8,COc1ccc(NC(=O)CN(C)C(=O)Cc2coc3cc(C)c(C)cc23)cc1,7.31% (inactive)
9,CC(=NCc1ccco1)c1c(C(F)(F)F)[nH]n(-c2nc3ccccc3s2)c1=O,-32.4% (inactive)
10,CCN1C(=O)[C@H]2[C@@H](c3ccc(SC4CCCCC4)c(OC)c3)N[C@@](Cc3ccccc3)(C(=O)OC)[C@H]2C1=O,6.65% (inactive)
11,COc1cccc(CNc2nc(C(F)(F)F)nc3ccccc23)c1,0.989% (inactive)
12,CCn1cc(CN2CCC(C(=O)Nc3cccc(-c4cccc(Cl)c4)c3)CC2)c(C)n1,-68.5% (active)
13,COc1ccc(NC(=O)/C(Cl)=C(/Cl)S(=O)Cc2ccc(C)cc2)cn1 (configuration not stated),-94.7% (active)
14,CCCNC(=O)c1ccc(N2CCC3(CC2)CC(c2cccc(Br)c2)=NO3)c(NC(=O)c2ccco2)c1,-5.02% (inactive)
15,O=C(NNS(=O)(=O)c1ccc(F)cc1)c1cnccn1,4.99% (inactive)
16,Cc1ccc(CSCC(=O)N(C)CC(=O)Nc2ccc(C)cc2)cc1,-72.3% (active)
17,Cc1cc2oc3ccc(NCCC4CCCN4C)cc3c(=O)c2cc1C (configuration not stated),6.14% (inactive)
18,CCOC(=O)c1cc(NC(=O)c2cccnc2)ccn1,-72.9% (active)
19,COc1ccc(S(=O)(=O)N(C)CC(=O)N2CCCC2)cc1,0.377% (inactive)
20,NC(=O)c1ccsc1NC(=O)COC(=O)Cc1n[nH]c(=O)c2ccccc12,-1.64% (inactive)
21,O=C(CN(c1cc(C(F)(F)F)ccc1Cl)S(=O)(=O)c1ccccc1)NCc1cccnc1,6.77% (inactive)
22,O=C(c1ccc(NS(=O)(=O)c2ccc3[nH]c(=O)[nH]c3c2)cc1)N1CCCCC1,-2.36% (inactive)

row,SMILES,"activity change, negative = inhibition"
1,CCSc1ncc(Cl)c(C(=O)Nc2cc(C)ccc2C)n1,3.48% (inactive)
2,CC12CCC(=O)N1C(C(=O)NCCN1C(=O)S/C(=C\c3ccccc3F)C1=O)CS2 (configuration not stated),-0.188% (inactive)
3,COc1cccc(CCNC(=O)COc2cccc3c2OC(C)(C)C3)c1,-0.825% (inactive)
4,COc1ccc(C(=O)Nc2cccc(NC(=O)c3ccc(OC)cc3OC)n2)c(OC)c1,-27.9% (inactive)
5,Cc1ccc(S(=O)(=O)N2CCN(C(=O)c3ccc(-n4cncn4)c([N+](=O)[O-])c3)CC2)cc1,-4.92% (inactive)
6,CCN(CC(=O)NCc1ccco1)S(=O)(=O)c1ccc(F)cc1,-5.85% (inactive)
7,Cc1cc(C(=O)CSc2nc(N)cc(=O)[nH]2)c(C)n1Cc1ccco1,-33.6% (inactive)
8,COC(=O)c1ccc(NS(=O)(=O)c2cc3c4c(c2)C(C)C(=O)N4CCC3)cc1 (configuration not stated),-0.43% (inactive)
9,CCOc1cc(NS(=O)(=O)c2ccc(OC)cc2)c(OCC)cc1NC(C)=O,-13.5% (inactive)
10,Cn1c(=N)n(CC(O)c2cccs2)c2ccccc21 (configuration not stated),-12.7% (inactive)
11,CCN(Cc1ccccc1)C(=O)Cc1ccc(OC)c(S(=O)(=O)N2CCOCC2)c1,-13.3% (inactive)
12,CC(=O)c1c(C)[nH]c(C(=O)COC(=O)CCOc2ccc(C)cc2)c1C,5.07% (inactive)
13,O=C(c1ccc(F)c(S(=O)(=O)N2CCOCC2)c1)N(CCc1ccccc1)Cc1ccccc1,5.02% (inactive)
14,COC(=O)c1c(-c2ccsc2)oc2ccc(-c3cc(OC)c(OC)c(OC)c3)cc12,0.511% (inactive)
15,COc1ccc(NC(=O)CSc2nc(C)cs2)cc1,-86.2% (active)
16,O=C(O)c1ccc2c(c1)C(=O)N(NC(=O)c1ccc(O)cc1)C2=O,0.898% (inactive)
17,NS(=O)(=O)c1ccc(CNC(=O)c2cnccn2)cc1,-54.3% (active)
18,O=S(=O)(Nc1ccc(-c2ccc(N3CCOCC3)nn2)cc1)c1cc(Cl)ccc1Cl,11.6% (inactive)
19,O=C(Nc1cccnc1)c1ccc(Cl)c([N+](=O)[O-])c1,-4.95% (inactive)
20,COc1ccc(CNC(=O)COC(=O)CCS(=O)(=O)c2ccc(C)cc2)cc1OC,-1.13% (inactive)
21,O=C(Nc1cccnc1)c1noc2c1CCCCC2,-52.6% (active)
